# Source: PubChem BioAssay (NCATS)
# Values without a mark were called inactive. Results filed as inconclusive are left out. Where a call stands in place of a potency, no number is given. Active and inactive are the calls of the source. Unless noted, calls follow the shape of the dose curve; as a rule, active = well fitted curve in the direction sought with a large enough effect; inconclusive = small, poorly fitted or top-dose-only effect, or another doubt; inactive = no such curve, though single readings can be large; an effect the other way counts as inactive or inconclusive.
# Legend:
# [1] = NS1 protein of Zika virus - qHTS assay to identify small molecule inhibitors in human HEK 293 cells (AID 1347053); also: nearly all actives have a fitted effect of over 55% in size
# Method in brief: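 Compound-treated (1 h pre-infection) HEK 293 cells infected with ZIKV MR766, MOI = 0.5; after 24 h at 37 C, NS1 read by TR-FRET; data normalized to uninfected and infected controls.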
# [2] = target: T1, Tyrosine-protein phosphatase non-receptor type substrate 1 (Homo sapiens) + Leukocyte surface antigen CD47 (Homo sapiens) (UniProt P78324+Q08722); assay: CD47-SIRPalpha protein protein interaction - LANCE assay qHTS validation (AID 1347057; active = well fitted curve in the direction sought with a large enough effect in the signal ratio, with a control signal flat, not every such curve was filed as active; the % refers to the signal ratio)
# Method in brief: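 Inhibition of soluble CD47/SIRPalpha ectodomain association by titrated compounds, measured as 665/615 nm time-resolved FRET ratio after sequential 30 min room-temperature incubations.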
# [3] = target: T1, Tyrosine-protein phosphatase non-receptor type substrate 1 (Homo sapiens) + Leukocyte surface antigen CD47 (Homo sapiens); assay: CD47-SIRPalpha protein protein interaction - HTRF assay qHTS validation (AID 1347058; active = well fitted curve in the direction sought with a large enough effect in the signal ratio, not every such curve was filed as active; the % refers to the signal ratio)
# Method in brief: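 Soluble extracellular domains (6His-CD47, Avi-tag-biotinylated SIRPalpha) in PBS pH 7.4 with 0.05% IGEPAL CA-630. Compounds were preincubated 30 min at RT with CD47 and anti-His-Eu, then SIRPalpha and SAV-XL665 were added. TR-FRET 665/615 ratio.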
# [4] = target: T1, Tyrosine-protein phosphatase non-receptor type substrate 1 (Homo sapiens) + Leukocyte surface antigen CD47 (Homo sapiens); assay: CD47-SIRPalpha protein protein interaction - Alpha assay qHTS validation (AID 1347059);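 also: bead proximity luminescence from CD47 binding SIRPalpha after compound preincubation with SIRPalpha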
# Method in brief: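 SIRPalpha-biotin 25 nM + cpd, 30 min RT, dark; add CD47-His 12.5 nM, 30 min; add Ni-NTA/SAV beads 10 ug/mL, 30 min; AlphaScreen. Buffer PBS pH 7.4 + 0.05% IGEPAL CA-630. Non-biotinylated SIRPalpha as control inhibitor.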
# [5] = target: N-terminal Xaa-Pro-Lys N-methyltransferase 1 (Homo sapiens) (UniProt Q9BV86); assay: qHTS Assay for Inhibitors of N-terminal methyltransferase 1 (NTMT1): LOPAC validation of the NTMT1 SAHH-coupled ThioGlo3 Assay (AID 1347143);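 also: SAH from peptide methylation measured as thiol fluorescence via SAHH coupling and ThioGlo3; nearly all actives have a fitted effect of over 70% in size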; also: potency is read from the fitted curve at half-maximal effect
# Method in brief: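 Steps: dispense 125nM NTMT1; pin-transfer test compounds at several concentrations, with 1uM RCC1-6 peptide as control; incubate 1 min; start with reagent holding 100uM SAM, 10uM SAHH, 15uM ThioGlo3; read at 0 and 30 min.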
# [6] = test system: Zika virus NS2B-NS3 protease (unlinked); assay: Optimization of GU AMC qHTS for Zika virus inhibitors: Unlinked NS2B-NS3 protease assay (AID 1347151); also: nearly all actives have a fitted effect of over 80% in size; also: potency is read from the fitted curve at half-maximal effect
# Method in brief: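 In this qHTS, compounds acted on 25 nM unlinked Zika NS2B–NS3 in pH 8.0 Tris/Tween buffer. Cleavage of an AMC peptide ran 15 min at room temperature, to about 20% conversion.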
# [7] = target: Lysine-specific demethylase 5B (Homo sapiens) (UniProt Q9UGL1); assay: Optimization screen for KDM5B Histone Demethylases FDH coupled qHTS against the LOPAC library (AID 1347166); conditions: KDM5B demethylation, FDH-coupled NADH fluorescence (FDH is formaldehyde dehydrogenase); at 57.5 µM (top of the series)
# Method in brief: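 KDM5BDeltaAP (200nM final) in 50mM HEPES pH 7.5, 0.01% Tween-20 was preincubated with compound for 10 min at room temperature. A substrate mix of 12.5uM H3K4Me3, 25uM a-ketoglutarate, ascorbate, Fe2+, NAD+ and formaldehyde dehydrogenase was then added. NADH fluorescence (340/450 nm) was read initially and after 30 min.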
# [8] = test system: Zika virus NS2B-NS3 protease; assay: Primary screen GU AMC qHTS for Zika virus inhibitors (AID 1347154); also: nearly all actives have a fitted effect of over 70% in size
# Method in brief: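 Unlinked Zika NS2B hydrophilic domain–NS3 protease complex at 25 nM in 10 mM Tris-HCl pH 8.0, 0.01% Tween 20, with an AMC peptide substrate. Fluorescence change (340/450 nm) over 15 min at room temperature, normalized to controls, fitted to 4-parameter Hill.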
# [9] = target: Parathyroid hormone/parathyroid hormone-related peptide receptor (Homo sapiens) (UniProt Q03431); assay: qHTS for PTHR1 Agonists: Optimization Screen against the NCGC LOPAC library (AID 1347079);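 also: GloSensor cAMP luminescence in HEK-293 GP2 cells expressing human PTHR1 with IBMX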
# Method in brief: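 HEK-293 GP2 cells, PTHR1 + GloSensor cAMP; 3000 cells/well, o/n. Luciferin + IBMX 0.5mM each (stock), 1 hr 37C. Cpd titration, 1 hr 37C. Lum after 15 min RT. Ctrl M-PTH(1-15) top 10uM.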
# Furin (Homo sapiens) = Furin (Homo sapiens) (UniProt P09958); assay: Furin counterscreen qHTS for Zika virus inhibitors (AID 1347149);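 also: purified recombinant full-length human furin enzyme at 5 nM; fluorescence gain from furin cutting a BOC-RVRR-AMC peptide substrate over 15 min; top concentration of the series differs between compounds; nearly all actives have a fitted effect of over 70% in size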
# Method in brief: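 Counterscreen measures cleavage of 2 microM BOC-RVRR-AMC, below its ~15 microM Km, by 5 nM full-length human furin at pH 7.0 after a 15-min compound preincubation. Inhibition derives from the 15-min fluorescence increase at 37C.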
# [10] = ZIKV-mCherry secondary qHTS for Zika virus inhibitors (AID 1347158); also: top concentration of the series differs between compounds
# Method in brief: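 Percent infection is the share of Hoechst-identified Vero nuclei with mCherry signal above 450 RFU (3 SD over negative controls). Cells were infected with recombinant ZIKV-mCherry at MOI 1 after compound addition and imaged 48–72 h later.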
# [11] = test system: Zika virus NS2B-NS3 protease (linked); assay: 384 well plate NINDS AMC confirmatory qHTS for Zika virus inhibitors (AID 1347163); also: potency is read from the fitted curve at half-maximal effect; nearly all actives have a fitted effect of over 50% in size
# Method in brief: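 Fluorescence at 355/460 nm was read after 25 minutes of cleavage of 30 microM Ac-VKTGKR-AMC at room temperature, in the dark. Before substrate addition, compounds (up to 1 mM final) sat ~15 minutes with 5, 30 or 60 nM linked protease. Signals were normalized to no-enzyme and no-inhibitor wells.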
# Chain of Lysine-specific demethylase 5B (Homo sapiens) (Q9UGL1 whole entry, looked up): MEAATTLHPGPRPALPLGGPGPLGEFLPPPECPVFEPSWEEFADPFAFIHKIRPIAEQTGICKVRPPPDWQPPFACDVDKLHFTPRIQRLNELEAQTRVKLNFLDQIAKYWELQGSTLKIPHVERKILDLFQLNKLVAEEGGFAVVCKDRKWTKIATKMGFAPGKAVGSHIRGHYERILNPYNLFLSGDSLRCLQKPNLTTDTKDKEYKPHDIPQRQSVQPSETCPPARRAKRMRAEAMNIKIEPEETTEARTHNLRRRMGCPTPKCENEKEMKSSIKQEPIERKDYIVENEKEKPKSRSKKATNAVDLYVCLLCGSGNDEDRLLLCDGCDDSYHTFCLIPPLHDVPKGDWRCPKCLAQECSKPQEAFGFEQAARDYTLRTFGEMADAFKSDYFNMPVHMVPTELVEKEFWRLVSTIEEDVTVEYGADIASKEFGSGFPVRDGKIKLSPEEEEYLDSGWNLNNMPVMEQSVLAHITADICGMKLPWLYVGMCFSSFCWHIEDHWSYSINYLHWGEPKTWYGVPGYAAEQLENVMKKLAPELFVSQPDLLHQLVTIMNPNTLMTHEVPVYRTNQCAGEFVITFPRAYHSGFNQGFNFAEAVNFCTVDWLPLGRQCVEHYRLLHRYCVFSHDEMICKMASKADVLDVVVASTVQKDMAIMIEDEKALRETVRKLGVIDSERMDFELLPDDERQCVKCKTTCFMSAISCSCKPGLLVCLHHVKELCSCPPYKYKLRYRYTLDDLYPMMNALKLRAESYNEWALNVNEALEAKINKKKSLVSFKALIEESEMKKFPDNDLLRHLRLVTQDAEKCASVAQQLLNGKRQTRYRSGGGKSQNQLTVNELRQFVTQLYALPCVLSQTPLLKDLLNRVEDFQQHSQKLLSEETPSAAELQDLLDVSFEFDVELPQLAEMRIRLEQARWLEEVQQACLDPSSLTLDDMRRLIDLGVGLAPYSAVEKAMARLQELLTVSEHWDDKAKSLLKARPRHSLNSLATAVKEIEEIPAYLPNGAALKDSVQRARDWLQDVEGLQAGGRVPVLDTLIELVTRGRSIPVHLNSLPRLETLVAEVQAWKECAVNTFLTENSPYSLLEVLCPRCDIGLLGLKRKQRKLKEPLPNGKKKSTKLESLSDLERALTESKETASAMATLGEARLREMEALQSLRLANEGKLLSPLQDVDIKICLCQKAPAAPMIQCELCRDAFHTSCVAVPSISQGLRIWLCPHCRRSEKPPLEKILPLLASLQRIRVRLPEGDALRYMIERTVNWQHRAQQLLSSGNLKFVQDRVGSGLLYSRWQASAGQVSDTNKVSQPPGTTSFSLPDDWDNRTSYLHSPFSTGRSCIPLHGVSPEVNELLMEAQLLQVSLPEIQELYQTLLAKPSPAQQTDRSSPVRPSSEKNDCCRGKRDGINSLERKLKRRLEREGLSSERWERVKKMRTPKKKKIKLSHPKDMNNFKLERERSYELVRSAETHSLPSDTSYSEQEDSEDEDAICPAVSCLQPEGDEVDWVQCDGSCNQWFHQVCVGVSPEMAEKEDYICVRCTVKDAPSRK
# Chain of Parathyroid hormone/parathyroid hormone-related peptide receptor (Homo sapiens) (Q03431 whole entry, looked up): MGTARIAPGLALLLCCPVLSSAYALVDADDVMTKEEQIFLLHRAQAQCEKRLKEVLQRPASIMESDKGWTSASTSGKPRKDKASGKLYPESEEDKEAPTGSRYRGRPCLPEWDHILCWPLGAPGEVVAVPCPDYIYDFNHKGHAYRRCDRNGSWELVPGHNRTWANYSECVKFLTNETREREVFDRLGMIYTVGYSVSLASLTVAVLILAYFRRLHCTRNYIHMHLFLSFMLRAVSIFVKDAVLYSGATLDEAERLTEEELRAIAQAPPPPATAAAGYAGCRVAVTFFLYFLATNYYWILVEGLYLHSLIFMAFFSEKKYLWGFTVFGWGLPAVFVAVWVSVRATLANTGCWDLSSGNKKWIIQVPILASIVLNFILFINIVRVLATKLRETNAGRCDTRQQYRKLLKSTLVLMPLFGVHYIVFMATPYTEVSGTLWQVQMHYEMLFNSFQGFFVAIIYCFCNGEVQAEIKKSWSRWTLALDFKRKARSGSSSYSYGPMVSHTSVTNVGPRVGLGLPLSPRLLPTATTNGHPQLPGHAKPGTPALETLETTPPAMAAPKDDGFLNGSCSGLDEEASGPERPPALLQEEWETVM
# Chain of N-terminal Xaa-Pro-Lys N-methyltransferase 1 (Homo sapiens) (Q9BV86 whole entry, looked up): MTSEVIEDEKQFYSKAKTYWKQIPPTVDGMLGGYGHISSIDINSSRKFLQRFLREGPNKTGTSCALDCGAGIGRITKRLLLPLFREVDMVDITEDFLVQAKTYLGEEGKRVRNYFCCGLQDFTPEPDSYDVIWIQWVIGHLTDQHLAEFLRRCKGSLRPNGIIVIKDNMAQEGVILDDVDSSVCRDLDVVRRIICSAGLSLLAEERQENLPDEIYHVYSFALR
# T1 sequence (P78324 whole entry, looked up, the tested form may be a part): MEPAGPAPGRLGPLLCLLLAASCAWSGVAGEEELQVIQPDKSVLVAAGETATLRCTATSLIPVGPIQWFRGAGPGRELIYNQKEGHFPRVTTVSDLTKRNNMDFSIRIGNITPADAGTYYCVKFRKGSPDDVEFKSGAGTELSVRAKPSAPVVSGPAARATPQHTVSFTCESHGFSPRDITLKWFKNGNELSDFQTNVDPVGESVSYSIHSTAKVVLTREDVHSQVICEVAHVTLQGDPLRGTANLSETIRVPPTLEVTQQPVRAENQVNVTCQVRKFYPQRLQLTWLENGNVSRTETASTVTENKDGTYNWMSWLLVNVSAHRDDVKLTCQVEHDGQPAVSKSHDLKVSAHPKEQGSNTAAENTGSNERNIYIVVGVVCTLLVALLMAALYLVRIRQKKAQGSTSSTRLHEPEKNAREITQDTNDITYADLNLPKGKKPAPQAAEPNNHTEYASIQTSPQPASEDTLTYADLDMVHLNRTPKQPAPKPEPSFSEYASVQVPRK
# T1 sequence (Q08722 whole entry, looked up, the tested form may be a part): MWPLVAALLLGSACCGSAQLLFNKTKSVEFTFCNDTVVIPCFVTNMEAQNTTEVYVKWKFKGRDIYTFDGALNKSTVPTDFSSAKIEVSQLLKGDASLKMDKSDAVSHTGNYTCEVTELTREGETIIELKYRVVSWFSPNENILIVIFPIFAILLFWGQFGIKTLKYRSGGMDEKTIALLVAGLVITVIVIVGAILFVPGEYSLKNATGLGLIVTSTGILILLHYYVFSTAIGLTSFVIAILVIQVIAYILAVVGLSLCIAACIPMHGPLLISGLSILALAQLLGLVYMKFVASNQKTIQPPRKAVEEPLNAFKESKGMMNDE
# Chain of Furin (Homo sapiens) (P09958 whole entry, looked up): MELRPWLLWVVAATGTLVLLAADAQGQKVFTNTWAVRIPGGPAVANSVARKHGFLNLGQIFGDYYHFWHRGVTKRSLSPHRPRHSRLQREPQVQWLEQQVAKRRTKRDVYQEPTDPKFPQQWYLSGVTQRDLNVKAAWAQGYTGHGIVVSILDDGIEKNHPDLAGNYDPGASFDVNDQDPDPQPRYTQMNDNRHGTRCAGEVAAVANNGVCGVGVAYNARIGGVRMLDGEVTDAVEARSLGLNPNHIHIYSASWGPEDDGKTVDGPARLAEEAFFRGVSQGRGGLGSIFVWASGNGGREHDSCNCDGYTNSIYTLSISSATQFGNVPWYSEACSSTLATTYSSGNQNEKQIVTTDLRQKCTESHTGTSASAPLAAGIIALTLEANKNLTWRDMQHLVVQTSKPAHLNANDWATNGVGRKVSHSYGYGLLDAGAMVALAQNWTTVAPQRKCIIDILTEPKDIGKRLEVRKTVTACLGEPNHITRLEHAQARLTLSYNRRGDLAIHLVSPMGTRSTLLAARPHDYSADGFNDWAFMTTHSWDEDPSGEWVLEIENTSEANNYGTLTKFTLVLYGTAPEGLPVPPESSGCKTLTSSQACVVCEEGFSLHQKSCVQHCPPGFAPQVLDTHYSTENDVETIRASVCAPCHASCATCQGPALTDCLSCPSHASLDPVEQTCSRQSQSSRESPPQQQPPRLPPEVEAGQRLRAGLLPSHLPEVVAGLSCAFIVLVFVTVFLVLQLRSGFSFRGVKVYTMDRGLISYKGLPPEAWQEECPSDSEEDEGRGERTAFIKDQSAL
Structure (SMILES),Potency [1],Potency [2],outcome [3],Potency [4],Potency [5],Potency [6],"activity, negative = inhibition [7]",Potency [8],Potency [9],Potency (Furin (Homo sapiens)),Potency [10],Potency [11]
O[Si](CCCN1CCCCC1)(c1ccc(F)cc1)C1CCCCC1 (centres undefined),inactive,inactive,inactive,inactive,inactive,inactive,-4.4%,–,–,–,–,–
C=C(C)C1CC=C(C(=O)O)CC1 (centres undefined),inactive,inactive,inactive,inactive,inactive,inactive,1.54%,–,–,–,–,–
CC(C)C[C@H](NC(=O)C1OC1C(=O)O)C(=O)NCCCCN=C(N)N (some centres undefined),inactive,inactive,inactive,inactive,inactive,inactive,0.286%,–,–,–,–,–
CN1CCc2cc(Cl)c(O)cc2[C@@H](c2ccccc2)C1,inactive,inactive,inactive,inactive,–,inactive,-3.21%,inactive,–,–,–,–
C#CC(N)CCC(=O)O (centres undefined),inactive,inactive,inactive,inactive,inactive,inactive,–,–,–,–,–,–
CN(C)CCC(c1ccc(Br)cc1)c1ccccn1 (centres undefined),inactive,inactive,inactive,inactive,inactive,inactive,-1.47%,–,–,–,–,–
CC(N)(Cc1ccc(O)cc1)C(=O)O (centres undefined),inactive,inactive,inactive,inactive,inactive,inactive,1.49%,–,–,–,–,–
Nc1ncnc2c1c(-c1ccc(Oc3ccccc3)cc1)cn2C1CCCC1,inactive,inactive,inactive,–,79.4 µM (active),23.8 µM (active),–,–,inactive,–,–,–
C[C@H](O)C(=O)C1=Nc2c(nc(N)[nH]c2=O)NC1,inactive,inactive,–,inactive,44.7 µM (active),–,–,–,inactive,–,–,–
NCC(O)C1CCCCCCC1 (centres undefined),inactive,inactive,inactive,–,–,inactive,-4.79%,–,inactive,–,–,–
O=C(O)c1cc(=O)cc(C(=O)O)[nH]1,inactive,inactive,inactive,–,inactive,inactive,–,–,inactive,–,–,–
O=C(O)[C@H]1NCCC[C@H]1C(=O)O,inactive,inactive,–,inactive,inactive,inactive,–,–,inactive,–,–,–
CN1CCC2(CCN3CCc4c(oc5ccccc45)C3C2)N(C)C1=O (centres undefined),inactive,inactive,inactive,–,–,–,-3.3%,–,–,–,–,–
CC(C)Cn1c(=O)n(C)c(=O)c2[nH]cnc21,inactive,inactive,inactive,–,inactive,inactive,-4.21%,inactive,–,–,–,–
O=C(OCCN1CCOCC1)C1(c2ccccc2)CCCCC1,inactive,inactive,inactive,–,–,inactive,-17.1%,inactive,inactive,–,–,–
COc1ccccc1N1CCN(CCCCN2C(=O)c3ccccc3C2=O)CC1,inactive,inactive,inactive,–,inactive,–,-4.4%,inactive,inactive,–,–,–
NC1(C(=O)O)CCc2cc(C(=O)O)ccc21 (centres undefined),inactive,inactive,inactive,–,50.1 µM (active),–,–,inactive,inactive,–,–,–
COc1cc([C@@H]2c3cc4c(cc3[C@H](O)C3COC(=O)[C@@H]32)OCO4)cc(OC)c1OC (some centres undefined),inactive,inactive,inactive,–,inactive,inactive,-3%,–,inactive,–,–,–
Cc1nc(N=Nc2cc(S(=O)(=O)O)c3cc([N+](=O)[O-])cc(S(=O)(=O)O)c3c2)c(COP(=O)(O)O)c(C=O)c1O,inactive,inactive,–,inactive,56.2 µM (active),–,-12.7%,–,inactive,inactive,inactive,31.6 µM (active)
